Experimental data: the supplement of paper PMC11732987, “Enantioselective OTUD7B fragment discovery through chemoproteomics screening and high-throughput optimisation” (Communications Chemistry, 2025)

How the values were obtained:
Assay in all cases: log2 ratio of Biotin-Ahx-Ub-VS probe labelling (fragment/DMSO); higher = less target engagement (more negative = stronger competition), active = hit call of the paper (q ≤ 0.05, log2 ratio ≤ -1)
Conditions in all cases: compound concentration: 200 uM; treatment time: 3 h
USP34 = USP34 (UniProt Q70CQ2)
USP34, sequence (Q70CQ2 whole entry, the tested form may be a part): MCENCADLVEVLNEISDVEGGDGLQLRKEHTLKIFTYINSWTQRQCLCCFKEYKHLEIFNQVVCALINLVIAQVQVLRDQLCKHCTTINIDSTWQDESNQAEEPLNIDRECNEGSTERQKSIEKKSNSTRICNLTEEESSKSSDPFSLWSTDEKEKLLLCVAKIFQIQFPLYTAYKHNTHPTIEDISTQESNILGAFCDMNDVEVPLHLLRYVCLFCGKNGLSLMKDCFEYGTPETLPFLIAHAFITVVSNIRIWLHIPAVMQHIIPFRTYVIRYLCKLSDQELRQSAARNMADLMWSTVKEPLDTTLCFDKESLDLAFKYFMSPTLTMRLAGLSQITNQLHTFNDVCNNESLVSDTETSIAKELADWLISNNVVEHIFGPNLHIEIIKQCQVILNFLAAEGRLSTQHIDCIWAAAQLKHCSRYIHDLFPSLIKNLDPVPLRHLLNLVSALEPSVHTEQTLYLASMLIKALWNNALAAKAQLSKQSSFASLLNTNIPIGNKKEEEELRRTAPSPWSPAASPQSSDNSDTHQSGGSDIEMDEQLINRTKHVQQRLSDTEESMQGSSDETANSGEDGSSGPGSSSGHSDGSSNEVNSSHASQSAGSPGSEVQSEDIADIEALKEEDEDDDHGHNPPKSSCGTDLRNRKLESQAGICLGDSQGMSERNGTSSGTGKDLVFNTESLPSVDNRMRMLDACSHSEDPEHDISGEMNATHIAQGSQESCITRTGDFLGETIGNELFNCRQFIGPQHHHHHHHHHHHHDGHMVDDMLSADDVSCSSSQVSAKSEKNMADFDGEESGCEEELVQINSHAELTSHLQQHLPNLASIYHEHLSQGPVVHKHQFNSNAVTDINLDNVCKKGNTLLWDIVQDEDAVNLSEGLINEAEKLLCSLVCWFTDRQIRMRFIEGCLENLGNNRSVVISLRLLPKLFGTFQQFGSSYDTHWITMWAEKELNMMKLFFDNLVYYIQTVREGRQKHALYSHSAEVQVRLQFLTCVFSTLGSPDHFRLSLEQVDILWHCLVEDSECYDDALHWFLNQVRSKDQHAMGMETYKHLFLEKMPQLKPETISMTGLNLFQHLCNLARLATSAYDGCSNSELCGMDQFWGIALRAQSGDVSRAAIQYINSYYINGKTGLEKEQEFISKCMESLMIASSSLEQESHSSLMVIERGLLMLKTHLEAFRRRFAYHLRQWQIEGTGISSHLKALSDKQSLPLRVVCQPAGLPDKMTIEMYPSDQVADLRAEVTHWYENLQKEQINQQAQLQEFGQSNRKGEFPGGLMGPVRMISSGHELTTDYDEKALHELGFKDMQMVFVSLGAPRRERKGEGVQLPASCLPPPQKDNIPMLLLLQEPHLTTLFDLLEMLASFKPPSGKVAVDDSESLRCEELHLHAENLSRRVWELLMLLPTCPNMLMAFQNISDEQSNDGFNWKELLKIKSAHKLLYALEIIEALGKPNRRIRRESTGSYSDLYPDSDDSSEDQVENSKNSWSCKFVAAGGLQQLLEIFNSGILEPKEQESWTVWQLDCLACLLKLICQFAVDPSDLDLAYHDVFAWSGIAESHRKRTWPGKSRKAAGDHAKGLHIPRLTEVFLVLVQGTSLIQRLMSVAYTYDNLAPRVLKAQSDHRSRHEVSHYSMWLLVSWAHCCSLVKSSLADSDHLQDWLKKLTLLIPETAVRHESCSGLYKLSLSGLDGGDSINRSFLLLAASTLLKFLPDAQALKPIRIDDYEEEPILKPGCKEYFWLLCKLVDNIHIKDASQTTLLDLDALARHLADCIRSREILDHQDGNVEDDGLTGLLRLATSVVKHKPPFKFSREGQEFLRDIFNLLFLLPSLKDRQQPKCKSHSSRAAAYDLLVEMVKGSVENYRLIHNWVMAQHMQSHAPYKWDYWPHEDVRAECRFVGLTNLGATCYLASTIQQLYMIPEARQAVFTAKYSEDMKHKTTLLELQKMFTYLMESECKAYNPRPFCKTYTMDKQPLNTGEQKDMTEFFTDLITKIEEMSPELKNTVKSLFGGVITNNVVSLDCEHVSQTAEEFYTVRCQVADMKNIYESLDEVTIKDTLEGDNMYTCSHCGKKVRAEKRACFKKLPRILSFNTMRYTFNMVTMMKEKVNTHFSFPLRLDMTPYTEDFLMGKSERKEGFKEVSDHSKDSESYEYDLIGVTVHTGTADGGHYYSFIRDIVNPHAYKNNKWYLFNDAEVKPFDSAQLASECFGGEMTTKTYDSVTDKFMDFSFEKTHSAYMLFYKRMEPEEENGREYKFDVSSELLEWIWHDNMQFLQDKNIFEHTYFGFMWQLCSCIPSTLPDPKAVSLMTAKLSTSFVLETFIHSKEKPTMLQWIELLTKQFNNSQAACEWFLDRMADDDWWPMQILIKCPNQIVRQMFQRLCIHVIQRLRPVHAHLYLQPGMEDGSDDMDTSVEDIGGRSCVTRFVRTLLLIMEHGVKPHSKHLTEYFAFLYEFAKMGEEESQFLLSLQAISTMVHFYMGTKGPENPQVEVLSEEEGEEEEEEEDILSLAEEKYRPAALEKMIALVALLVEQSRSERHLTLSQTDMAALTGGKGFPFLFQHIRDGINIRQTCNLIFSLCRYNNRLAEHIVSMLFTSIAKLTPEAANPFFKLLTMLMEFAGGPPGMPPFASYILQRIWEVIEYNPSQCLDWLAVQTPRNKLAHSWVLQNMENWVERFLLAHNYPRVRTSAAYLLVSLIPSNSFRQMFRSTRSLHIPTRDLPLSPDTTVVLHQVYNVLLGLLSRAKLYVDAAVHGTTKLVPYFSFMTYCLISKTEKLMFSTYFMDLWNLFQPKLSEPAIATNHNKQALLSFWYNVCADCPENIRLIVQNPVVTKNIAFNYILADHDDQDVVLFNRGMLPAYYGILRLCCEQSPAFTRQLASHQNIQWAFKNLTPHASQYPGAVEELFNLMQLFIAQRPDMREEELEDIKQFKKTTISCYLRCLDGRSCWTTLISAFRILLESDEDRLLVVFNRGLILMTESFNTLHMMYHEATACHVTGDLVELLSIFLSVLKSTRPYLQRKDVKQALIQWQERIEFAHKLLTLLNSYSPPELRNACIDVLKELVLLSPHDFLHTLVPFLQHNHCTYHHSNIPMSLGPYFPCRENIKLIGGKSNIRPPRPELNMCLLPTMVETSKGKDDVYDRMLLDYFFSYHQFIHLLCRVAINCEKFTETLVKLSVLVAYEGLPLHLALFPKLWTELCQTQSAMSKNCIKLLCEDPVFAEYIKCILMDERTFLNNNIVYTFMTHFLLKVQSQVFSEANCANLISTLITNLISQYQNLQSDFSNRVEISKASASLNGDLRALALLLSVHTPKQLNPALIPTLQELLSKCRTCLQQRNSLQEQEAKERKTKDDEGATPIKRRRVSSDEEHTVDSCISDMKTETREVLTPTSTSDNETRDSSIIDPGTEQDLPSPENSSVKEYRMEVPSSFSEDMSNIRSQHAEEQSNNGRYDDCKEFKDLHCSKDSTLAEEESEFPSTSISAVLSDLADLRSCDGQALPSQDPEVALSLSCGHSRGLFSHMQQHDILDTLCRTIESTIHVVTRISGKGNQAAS
In short: (§1)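 Fragment (200 µM) or vehicle was incubated for 3 h with triplicate HEK293T lysate samples of 495 µg, which were then treated with Biotin-Ahx-Ub-VS at 0.5 µM final for 1 h. Labelled DUBs were enriched on NeutrAvidin, digested with LysC and trypsin, and analysed by diaPASEF LC-MS/MS. Values are average log2 fragment/vehicle ratios from an unpaired t-test on global-median-normalised Spectronaut label-free quantities, using proteins with ≥2 unique peptides.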

USP36 = target: T1, USP36 (UniProt Q9P275)
T1 sequence (whole entry): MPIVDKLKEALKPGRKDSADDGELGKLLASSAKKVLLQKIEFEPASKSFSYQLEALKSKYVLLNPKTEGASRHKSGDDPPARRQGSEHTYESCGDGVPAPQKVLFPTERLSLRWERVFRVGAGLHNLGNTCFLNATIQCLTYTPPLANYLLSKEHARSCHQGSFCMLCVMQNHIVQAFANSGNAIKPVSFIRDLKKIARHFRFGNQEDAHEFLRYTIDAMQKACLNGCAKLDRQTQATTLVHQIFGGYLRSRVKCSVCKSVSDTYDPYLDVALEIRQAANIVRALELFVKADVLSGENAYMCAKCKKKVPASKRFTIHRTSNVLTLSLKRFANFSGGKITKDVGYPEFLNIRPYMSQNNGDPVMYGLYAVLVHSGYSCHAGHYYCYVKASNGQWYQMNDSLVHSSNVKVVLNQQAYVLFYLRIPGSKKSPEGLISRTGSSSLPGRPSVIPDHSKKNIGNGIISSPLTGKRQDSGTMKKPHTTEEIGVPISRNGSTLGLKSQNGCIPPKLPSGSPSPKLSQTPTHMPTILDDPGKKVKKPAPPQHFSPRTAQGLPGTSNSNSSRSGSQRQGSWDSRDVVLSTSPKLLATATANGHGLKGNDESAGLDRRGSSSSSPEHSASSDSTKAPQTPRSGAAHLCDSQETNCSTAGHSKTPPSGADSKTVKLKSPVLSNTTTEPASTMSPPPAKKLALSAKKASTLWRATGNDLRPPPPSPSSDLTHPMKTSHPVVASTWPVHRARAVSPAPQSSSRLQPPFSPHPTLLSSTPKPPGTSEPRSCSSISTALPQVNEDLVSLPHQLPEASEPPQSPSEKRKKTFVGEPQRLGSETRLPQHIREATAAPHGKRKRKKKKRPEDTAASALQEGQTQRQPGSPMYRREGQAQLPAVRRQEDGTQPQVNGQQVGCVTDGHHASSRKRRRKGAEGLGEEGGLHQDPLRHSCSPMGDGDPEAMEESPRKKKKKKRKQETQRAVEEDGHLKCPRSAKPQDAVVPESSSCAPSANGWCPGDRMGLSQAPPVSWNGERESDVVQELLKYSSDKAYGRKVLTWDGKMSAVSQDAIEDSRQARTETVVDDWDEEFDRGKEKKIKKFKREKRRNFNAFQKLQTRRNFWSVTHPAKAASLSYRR
In short: as §1

USP38 = target: T2, USP38 (UniProt Q8NB14)
T2 sequence (whole entry): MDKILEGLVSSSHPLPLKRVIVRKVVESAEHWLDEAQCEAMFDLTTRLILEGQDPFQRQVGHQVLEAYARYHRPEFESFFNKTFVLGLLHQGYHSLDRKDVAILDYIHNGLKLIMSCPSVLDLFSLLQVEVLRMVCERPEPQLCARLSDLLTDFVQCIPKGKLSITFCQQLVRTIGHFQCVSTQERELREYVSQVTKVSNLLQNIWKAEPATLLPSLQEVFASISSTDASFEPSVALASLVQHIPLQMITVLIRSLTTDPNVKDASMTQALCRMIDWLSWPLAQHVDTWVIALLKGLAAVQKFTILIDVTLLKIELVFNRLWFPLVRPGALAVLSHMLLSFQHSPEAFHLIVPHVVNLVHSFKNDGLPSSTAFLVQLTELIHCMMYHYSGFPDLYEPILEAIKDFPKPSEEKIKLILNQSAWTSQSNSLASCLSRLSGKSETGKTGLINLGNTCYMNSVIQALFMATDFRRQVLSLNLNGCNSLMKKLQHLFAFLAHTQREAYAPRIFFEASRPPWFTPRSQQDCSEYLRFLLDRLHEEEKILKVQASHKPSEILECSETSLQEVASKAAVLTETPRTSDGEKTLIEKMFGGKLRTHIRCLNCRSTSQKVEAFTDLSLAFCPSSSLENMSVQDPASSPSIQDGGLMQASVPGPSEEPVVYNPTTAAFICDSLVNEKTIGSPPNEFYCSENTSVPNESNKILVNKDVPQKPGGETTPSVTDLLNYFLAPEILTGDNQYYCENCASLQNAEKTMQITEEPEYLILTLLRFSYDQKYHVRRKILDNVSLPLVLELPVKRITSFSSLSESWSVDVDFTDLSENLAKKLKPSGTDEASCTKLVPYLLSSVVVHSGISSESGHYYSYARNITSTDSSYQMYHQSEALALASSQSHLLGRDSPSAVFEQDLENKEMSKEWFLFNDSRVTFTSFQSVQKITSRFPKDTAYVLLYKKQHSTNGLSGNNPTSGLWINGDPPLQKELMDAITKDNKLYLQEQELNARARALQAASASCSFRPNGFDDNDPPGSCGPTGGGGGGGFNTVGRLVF
In short: as §1

USP39 = target: T3, USP39 (UniProt Q53GS9)
T3 sequence (whole entry): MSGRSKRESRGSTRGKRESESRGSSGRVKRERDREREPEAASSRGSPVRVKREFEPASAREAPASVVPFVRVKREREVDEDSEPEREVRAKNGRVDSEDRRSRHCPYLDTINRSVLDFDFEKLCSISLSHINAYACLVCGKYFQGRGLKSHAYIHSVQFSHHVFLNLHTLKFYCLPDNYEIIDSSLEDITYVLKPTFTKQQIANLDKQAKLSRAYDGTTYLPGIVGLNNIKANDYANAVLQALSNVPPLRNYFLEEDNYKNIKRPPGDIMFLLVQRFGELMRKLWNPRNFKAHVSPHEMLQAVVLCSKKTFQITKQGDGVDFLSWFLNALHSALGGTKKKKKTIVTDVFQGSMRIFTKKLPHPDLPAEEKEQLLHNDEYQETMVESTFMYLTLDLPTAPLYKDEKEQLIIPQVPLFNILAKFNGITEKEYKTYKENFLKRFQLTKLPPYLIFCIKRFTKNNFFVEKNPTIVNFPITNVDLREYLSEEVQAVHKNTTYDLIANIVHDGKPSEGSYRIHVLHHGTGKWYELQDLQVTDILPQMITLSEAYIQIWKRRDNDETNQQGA
In short: as §1

USP4 = target: T4, USP4 (UniProt Q13107)
T4 sequence (whole entry): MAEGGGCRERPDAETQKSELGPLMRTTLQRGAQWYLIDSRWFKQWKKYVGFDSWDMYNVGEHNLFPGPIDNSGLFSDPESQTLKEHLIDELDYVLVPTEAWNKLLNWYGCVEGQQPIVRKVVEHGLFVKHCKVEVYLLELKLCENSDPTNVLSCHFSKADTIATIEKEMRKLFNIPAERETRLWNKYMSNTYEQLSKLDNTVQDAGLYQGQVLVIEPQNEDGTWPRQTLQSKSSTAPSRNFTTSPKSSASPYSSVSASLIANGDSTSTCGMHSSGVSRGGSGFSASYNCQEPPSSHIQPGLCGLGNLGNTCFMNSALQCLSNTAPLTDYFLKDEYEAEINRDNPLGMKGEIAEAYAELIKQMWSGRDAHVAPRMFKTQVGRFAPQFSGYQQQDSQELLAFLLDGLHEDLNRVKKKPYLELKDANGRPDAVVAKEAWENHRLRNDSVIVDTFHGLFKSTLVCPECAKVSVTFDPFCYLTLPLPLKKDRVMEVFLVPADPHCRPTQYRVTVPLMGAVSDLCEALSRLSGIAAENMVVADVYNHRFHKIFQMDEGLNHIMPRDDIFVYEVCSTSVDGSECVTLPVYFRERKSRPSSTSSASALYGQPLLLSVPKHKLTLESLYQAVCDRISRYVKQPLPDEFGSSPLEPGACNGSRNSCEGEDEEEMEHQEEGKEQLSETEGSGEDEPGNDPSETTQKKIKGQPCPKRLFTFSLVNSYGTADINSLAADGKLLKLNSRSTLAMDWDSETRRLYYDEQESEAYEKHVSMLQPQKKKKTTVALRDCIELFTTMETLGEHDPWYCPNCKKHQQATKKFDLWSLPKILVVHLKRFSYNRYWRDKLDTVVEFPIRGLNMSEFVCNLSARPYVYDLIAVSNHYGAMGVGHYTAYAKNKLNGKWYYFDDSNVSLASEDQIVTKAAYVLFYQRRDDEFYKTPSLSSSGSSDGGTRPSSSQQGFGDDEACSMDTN
In short: as §1

Measured: log2 ratio of Biotin-Ahx-Ub-VS probe labelling

CN(C)C(=O)c1ccc(NC(=O)CCl)cc1
inactive: USP34 -0.218 | USP36 0.00972 | USP38 -0.0389 | USP39 0.0586 | USP4 -0.323
